Records with an inconclusive call do not appear. The source made the active and inactive calls. The call rests on the fitted dose curve; in most records, active means well fitted cell-killing curve with a large enough effect; inconclusive means small, poorly fitted or top-dose-only effect, or effect the other way; inactive means no such curve, though single readings can be large or run the other way.
Potency means the concentration at half of the fitted maximal effect.

This assay relates to SKOV3. The experiment in a line: Confirmatory qHTS for gynecologic anti-cancer compounds from libraries of approved drugs and bioactive compounds. Further: nearly all actives have a fitted effect of over 55% in size. To be noted: gynecologic cancer cell panel viability, ATPlite luminescence, 48 h; series mostly up to 57.6 µM. The method in brief: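 IC50 values derive from an ATPlite ATP-content luminescence assay following 48 h treatment at 37 C. Each compound ran as an 11-concentration, threefold series (57.5 uM to 0.977 nM); HEK 293T served as control line for selectivity index.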
(In general: Quantitative high-throughput screening tests each substance at several concentrations.)
For `CC[C@@]1(O)C(=O)OCc2c1cc1n(c2=O)Cc2cc3c(CN(C)C)c(O)ccc3nc2-1`, the Potency is 0.544 µM (active).
With `CCN(CC)CCCC(C)Nc1ccnc2cc(Cl)ccc12` (stereo not drawn) the entry was “inactive”; with `O=c1cc(CN2CCOCC2)occ1OCCCCCSc1ccnc2cc(C(F)(F)F)ccc12`, “inactive”; with `COc1ccc2c(c1)c(CC(=O)O)c(C)n2C(=O)c1ccc(Cl)cc1`, “inactive”.
For the compound `Cc1[nH]c2ccccc2c1CCNCc1ccc(/C=C/C(=O)NO)cc1`, the Potency was 0.172 µM (active).
`CC(C)C[C@H](NC(=O)[C@H](Cc1ccccc1)NC(=O)c1cnccn1)B(O)O`: the Potency was 3.06 µM (active).
`O=C(CCCCCCC(=O)Nc1ccccc1)NO`: the Potency is 1.37 µM (active).
As for `CCCCN(CCCC)C(=O)CN1C[C@H](c2ccc3c(c2)OCO3)[C@@H](C(=O)O)[C@@H]1c1ccc(OC)cc1`, the Potency result was “inactive”.
`CC[C@@]1(O)C(=O)OCc2c1cc1n(c2=O)Cc2c-1nc1ccccc1c2/C=N/OC(C)(C)C`: the Potency is 0.0432 µM (active).
With `CCOC(=O)C1=C(C)NC2=C(C(=O)CC(C)(C)C2)C1c1ccc(-c2ccccc2)cc1` (stereo not drawn) the entry was “inactive”; with `S=c1nc[nH]c2nc[nH]c12`, 5.44 µM (active); with `Oc1cn2c(n1)Nc1ccc(Cl)c(Cl)c1C2`, “inactive”.
Regarding `N#CC1(c2cccc(C(=O)Nc3cc(Oc4ccc5nc(NC(=O)C6CC6)sc5n4)ccc3F)c2Cl)CC1`, the Potency was 17.2 µM (active).
For `COc1cccc2c1C(=O)c1c(O)c3c(c(O)c1C2=O)C[C@@](O)(C(=O)CO)C[C@@H]3O[C@H]1C[C@H](N)[C@H](O[C@@H]2CCCCO2)[C@H](C)O1`, the Potency was 0.685 µM (active).
In the case of `NC(=O)Nc1cc(-c2cccc(F)c2)sc1C(=O)NC1CCCNC1` (stereo not drawn), the Potency was 5.44 µM (active).
The same measure for `C=CC(=O)Nc1cc2c(Nc3ccc(F)c(Cl)c3)ncnc2cc1OCCCN1CCOCC1`: 24.3 µM (active); for `COc1cc(N2CCC(N)CC2)ccc1Nc1ncc(Cl)c(-c2c[nH]c3ccccc23)n1`: 21.7 µM (active); for `CNc1nc(Nc2ccc(C(=O)N3CCOCC3)cc2OC)ncc1Cl`: “inactive”.
With `CCN(CC)CCNC(=O)c1c(C)[nH]c(/C=C2\C(=O)Nc3ccc(F)cc32)c1C` the figure was 15.8 µM (active); with `COc1ccc2cc3[n+](cc2c1OC)CCc1cc2c(cc1-3)OCO2`, “inactive”; with `COc1cc2c(NC3CCN(C(C)C)CC3)nc(C3CCCCC3)nc2cc1OCCCN1CCCC1`, 30.6 µM (active).
Regarding `COc1cc2c(cc1-c1c(C)noc1C)ncc1[nH]c(=O)n(C(C)c3ccccn3)c12` (stereo not drawn), the Potency result was “inactive”.
For `CC[C@H](CC#N)OC(=O)N[C@@H](C)c1cccc(NC(=O)Nc2ccc(-c3cnco3)c(OC)c2)c1`, the Potency entry is “inactive”.
The same measure for `CC(C)Oc1ccc2c(=O)c(-c3ccccc3)coc2c1`: 21.7 µM (active); for `CC(C)n1nc(-c2cc3cc(O)ccc3[nH]2)c2c(N)ncnc21`: 3.85 µM (active).
Take `C[C@]12CCC(=O)C=C1CC[C@@H]1[C@@H]2[C@@H](O)C[C@@]2(C)[C@H]1CC[C@]2(O)C(=O)CO`: the Potency result was “inactive”.
In the case of `C[C@@]1(C(=O)Nc2ccc(F)nc2)CCCN1c1nc(Nc2cc(C3CC3)[nH]n2)c2cccn2n1`, the Potency was 3.43 µM (active).
With `CN1CCN(c2cccc(Nc3nc4c(-c5ccc(S(C)(=O)=O)cc5)cccn4n3)c2)CC1` the entry was “inactive”; with `CCN[C@H]1C[C@H](C)S(=O)(=O)c2sc(S(N)(=O)=O)cc21`, “inactive”.
Consider `CN1C2CCC1CC(OC(=O)[C@H](CO)c1ccccc1)C2` (stereo partly drawn), for which the Potency result was “inactive”.
Take `FC(F)(F)c1ccc(/C=C/c2nc(COc3ccc(CCCCn4ccnn4)cc3)co2)cc1`: the Potency entry was “inactive”.
`CCS(=O)(=O)c1cccc(-c2cc(C(=O)NC3CCN(C)CC3)c(C)c3[nH]c4ncc(C)cc4c23)c1`: the Potency was 4.76 µM (active).
The same measure for `OCCNC1CCCc2c1[nH]c1ccc(-c3ccccc3)cc21` (stereo not drawn): 30.6 µM (active).

Source of the values: PubChem BioAssay AID1345085 (National Center for Advancing Translational Sciences (NCATS), 2018).
